{"source": "PubChem BioAssay (NCATS)", "key": {"[1]": {"assay": "qHTS Assay for Lipid Storage Modulators (AID 1519; calls by dose curve; as to activity change, negative = inhibition: % is scaled to controls: 0 for no effect and ±100 for the full control effect)", "conditions": "Drosophila S3 cells, BODIPY lipid droplet/cell ratio, laser cytometry, cells loaded with oleic acid", "in_short": "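Cells seeded at 5,000 per well were treated with compounds over a concentration series and loaded with oleic acid (400 uM, as added). Lipid droplet fluorescence (488 nm excitation, 500-530 nm channel) was read by laser-scanning cytometry and normalized to 20 uM Triacsin C.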"}, "[2]": {"assay": "Cell Viability - LYMP2-006 (AID 978);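 also: cells exposed to compound for 24 hours; % is scaled to controls: 0 for no effect and ±100 for the full control effect; nearly all actives have a fitted effect of over 60% in size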", "in_short": "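Human lymphoblastoid cells (LYMP2-006), 2500/well in complete medium, were treated with compound for 24 hr at 37 C. Cellular ATP was read by CellTiter-Glo luminescence after 30 min, and AC50 values came from Hill-equation fits of concentration-response data.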"}, "[3]": {"assay": "Cell Viability - LYMP2-007 (AID 979);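 also: cells exposed to compound for 24 h before reading; 0% = DMSO only and the negative end = 92 µM tetraoctylammonium bromide; nearly all actives have a fitted effect of over 60% in size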", "in_short": "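qHTS cytotoxicity: 2500 cells/well, 5 hr 37 C settle, compound 24 hr 37 C, CellTiter-Glo 30 min RT, luminescence. Decrease in ATP = toxicity. AC50 by standard Hill equation; tetraoctylammonium bromide positive control.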"}, "[4]": {"assay": "Cell Viability - LYMP2-008 (AID 980); also: % is scaled to controls: 0 for no effect and ±100 for the full control effect; nearly all actives have a fitted effect of over 60% in size", "in_short": "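Luminescent ATP read-out (CellTiter-Glo, 30 min RT) after 24 hr compound exposure at 37 C of human lymphoblastoid cells in complete medium. Decrease in ATP taken as cytotoxicity; AC50 derived by standard Hill fit of qHTS concentration-response data.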"}, "[5]": {"assay": "Cell Viability - LYMP2-020 (AID 986);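 also: plate controls were DMSO only for no effect and tetraoctylammonium bromide at 92 µM for full effect; nearly all actives have a fitted effect of over 55% in size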", "in_short": "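qHTS, 2500 cells/well; 5 hr then 24 hr compound exposure, 37 C; CellTiter-Glo luminescence after 30 min RT; ATP decrease taken as cytotoxicity; AC50 via Hill equation; tetraoctylammonium bromide positive control.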"}, "[6]": {"assay": "Cell Viability - LYMP2-022 (AID 987);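 also: 0% = DMSO alone and full effect = tetraoctylammonium bromide at 92 µM; nearly all actives have a fitted effect of over 55% in size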", "in_short": "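Luminescent ATP read-out (CellTiter-Glo, 30 min, RT) after 24 hr, 37 C compound exposure of 2500 human lymphoblastoid cells/well in complete medium. Cytotoxicity taken as concentration-dependent ATP loss; AC50 from standard Hill equation.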"}, "[7]": {"assay": "Cell Viability - LYMP2-024 (AID 988);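 also: plate controls were DMSO only for no effect and 92 µM tetraoctylammonium bromide for full effect; nearly all actives have a fitted effect of over 60% in size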", "in_short": "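ATP-based luminescence (CellTiter-Glo, 30 min RT) after 24 h compound exposure at 37 C of 2500 lymphoblastoid cells/well; decrease in ATP taken as cytotoxicity. qHTS concentration-response fitted to standard Hill equation for AC50.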"}, "[8]": {"assay": "Cell Viability - LYMP2-026 (AID 989); also: % is scaled to controls: 0 for no effect and ±100 for the full control effect; nearly all actives have a fitted effect of over 50% in size", "in_short": "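qHTS cytotoxicity: 2500 cells/well, 5 hr 37 C, compound 24 hr 37 C, CellTiter-Glo 30 min RT, luminescence. Tetraoctylammonium bromide positive control. AC50 via standard Hill fit.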"}, "[9]": {"assay": "Cell Viability - LYMP1-002 - Assay at 24 hr (AID 993); also: % is scaled to controls: 0 for no effect and ±100 for the full control effect", "in_short": "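CellTiter-Glo luminescence (intracellular ATP) after 24 h compound exposure, 37 C, in LYMP1-002 human lymphoblastoid cells; decreased ATP taken as cytotoxicity. AC50 from standard Hill fit of concentration-response curves.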"}, "[10]": {"assay": "Cell Viability - LYMP1-002 - Assay at 40 hr (AID 994)", "in_short": "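qHTS cytotoxicity; 2500 cells/well, 5 hr 37 C settle, compound 40 hr 37 C. CellTiter-Glo, 30 min RT, luminescence (ATP). Concentration-response, Hill fit → AC50. Pos. ctrl tetraoctylammonium bromide.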"}, "[11]": {"assay": "Cell Viability - LYMP2-010 (AID 981);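 also: cells exposed to compound for 24 hours at 37 °C; % is scaled to controls: 0 for no effect and ±100 for the full control effect; nearly all actives have a fitted effect of over 55% in size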", "in_short": "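qHTS cytotoxicity, 1536-well: 2500 cells/well, 5 hr settle, 24 hr compound at 37 C, CellTiter-Glo 30 min RT, luminescence read. Decrease in ATP = toxicity; AC50 via standard Hill equation. Positive control tetraoctylammonium bromide.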"}, "[12]": {"assay": "Cell Viability - LYMP2-012 (AID 982);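 also: cellular ATP by luciferase luminescence where a drop means cytotoxicity; cells exposed to compound for one day before reading; 0% = DMSO only and full loss = 92 µM tetraoctylammonium bromide; nearly all actives have a fitted effect of over 55% in size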"}, "[13]": {"assay": "Cell Viability - LYMP2-014 (AID 983);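 also: plate controls were DMSO only for no effect and 92 µM tetraoctylammonium bromide for full effect; nearly all actives have a fitted effect of over 50% in size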", "in_short": "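2500 cells/well, 5 hr 37 C; cpd 24 hr 37 C, complete medium; CellTiter-Glo 30 min RT, luminescence; ATP loss = toxicity; AC50 via Hill eqn; tetraoctylammonium bromide positive control.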"}, "[14]": {"assay": "Cell Viability - LYMP2-016 (AID 984)", "in_short": "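Human lymphoblastoid LYMP2-016 cells, 2500 per well, treated with compounds for 24 h at 37 C. Viability read as intracellular ATP by CellTiter-Glo luminescence after 30 min at room temperature; AC50 from Hill fits of concentration-response.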"}, "[15]": {"assay": "Cell Viability - LYMP2-018 (AID 985);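 also: plate controls were DMSO only for no effect and tetraoctylammonium bromide at 92 µM for full effect; nearly all actives have a fitted effect of over 50% in size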", "in_short": "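2500 cells/well; 5 hr 37 C; cmpd 24 hr 37 C, complete medium; CellTiter-Glo 30 min RT; luminescence. Tetraoctylammonium bromide positive control. AC50 via Hill fit.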"}, "[16]": {"conditions": "measured here: cell count channel max response"}, "[17]": {"conditions": "measured here: lipid channel max response"}}, "note": "Several values for one entry are separate records, joined by “and”; a condition that tells them apart may be missing. Equal values may be shown once. Results filed as inconclusive are left out. Activity calls are given as the source filed them. Unless noted, calls follow the shape of the dose curve; as a rule, active = well fitted cell-killing curve with a large enough effect; inconclusive = small, poorly fitted or top-dose-only effect; inactive = flat fitted curve, though single readings scatter."}
{"molecule": "NC(N)=NS(=O)(=O)c1ccc(N)cc1", "values": [{"measurement": "activity change, negative = inhibition", "setting": "[1]; at 25.7 µM (top of the series)", "value": "-0.993% (inactive)"}, {"measurement": "activity change, negative = inhibition", "setting": "[1]; at 57.5 µM (top of the series)", "value": "6.41% (inactive)"}, {"measurement": "max response", "setting": "[1]; [16]", "value": "1.84% and 2.06%"}, {"measurement": "max response", "setting": "[1]; [17]", "value": "-0.509% and 12.7%"}]}
{"molecule": "O=C1c2cccc(O)c2C(=O)c2c(O)cccc21", "values": [{"measurement": "outcome", "setting": "[2]", "value": "inactive"}, {"measurement": "outcome", "setting": "[3]", "value": "inactive"}, {"measurement": "outcome", "setting": "[4]", "value": "inactive"}, {"measurement": "outcome", "setting": "[5]", "value": "inactive"}, {"measurement": "outcome", "setting": "[6]", "value": "inactive"}, {"measurement": "outcome", "setting": "[7]", "value": "inactive"}, {"measurement": "outcome", "setting": "[8]", "value": "inactive"}, {"measurement": "outcome", "setting": "[9]", "value": "inactive"}, {"measurement": "outcome", "setting": "[10]", "value": "inactive"}, {"measurement": "activity change, negative = inhibition", "setting": "[1]; at 57.5 µM (top of the series)", "value": "-5.01% (inactive)"}, {"measurement": "max response", "setting": "[1]; [16]", "value": 2.23, "unit": "%"}, {"measurement": "max response", "setting": "[1]; [17]", "value": -1.3, "unit": "%"}]}
{"molecule": "O=C1C(c2[nH]c3ccccc3c2O)=Nc2ccccc21", "values": [{"measurement": "outcome", "setting": "[2]", "value": "inactive"}, {"measurement": "outcome", "setting": "[3]", "value": "inactive"}, {"measurement": "outcome", "setting": "[4]", "value": "inactive"}, {"measurement": "outcome", "setting": "[11]", "value": "inactive"}, {"measurement": "outcome", "setting": "[12]", "value": "inactive"}, {"measurement": "outcome", "setting": "[13]", "value": "inactive"}, {"measurement": "outcome", "setting": "[14]", "value": "inactive"}, {"measurement": "outcome", "setting": "[15]", "value": "inactive"}, {"measurement": "outcome", "setting": "[5]", "value": "inactive"}, {"measurement": "outcome", "setting": "[6]", "value": "inactive"}, {"measurement": "outcome", "setting": "[7]", "value": "inactive"}, {"measurement": "outcome", "setting": "[8]", "value": "inactive"}, {"measurement": "outcome", "setting": "[9]", "value": "inactive"}, {"measurement": "outcome", "setting": "[10]", "value": "inactive"}]}
{"molecule": "CCCCOC(=O)c1ccc(N)cc1", "values": [{"measurement": "outcome", "setting": "[2]", "value": "inactive"}, {"measurement": "outcome", "setting": "[3]", "value": "inactive"}, {"measurement": "outcome", "setting": "[4]", "value": "inactive"}, {"measurement": "outcome", "setting": "[11]", "value": "inactive"}, {"measurement": "outcome", "setting": "[12]", "value": "inactive"}, {"measurement": "outcome", "setting": "[13]", "value": "inactive"}, {"measurement": "outcome", "setting": "[14]", "value": "inactive"}, {"measurement": "outcome", "setting": "[15]", "value": "inactive"}, {"measurement": "outcome", "setting": "[5]", "value": "inactive"}, {"measurement": "outcome", "setting": "[6]", "value": "inactive"}, {"measurement": "outcome", "setting": "[7]", "value": "inactive"}, {"measurement": "outcome", "setting": "[8]", "value": "inactive"}, {"measurement": "outcome", "setting": "[9]", "value": "inactive"}, {"measurement": "outcome", "setting": "[10]", "value": "inactive"}, {"measurement": "activity change, negative = inhibition", "setting": "[1]; at 25.7 µM (top of the series)", "value": "0.621% (inactive)"}, {"measurement": "max response", "setting": "[1]; [16]", "value": -14.7, "unit": "%"}, {"measurement": "max response", "setting": "[1]; [17]", "value": -12.8, "unit": "%"}]}
{"molecule": "CC(=O)Nc1ccccc1", "values": [{"measurement": "outcome", "setting": "[2]", "value": "inactive"}, {"measurement": "outcome", "setting": "[3]", "value": "inactive"}, {"measurement": "outcome", "setting": "[4]", "value": "inactive"}, {"measurement": "outcome", "setting": "[11]", "value": "inactive"}, {"measurement": "outcome", "setting": "[12]", "value": "inactive"}, {"measurement": "outcome", "setting": "[13]", "value": "inactive"}, {"measurement": "outcome", "setting": "[14]", "value": "inactive"}, {"measurement": "outcome", "setting": "[15]", "value": "inactive"}, {"measurement": "outcome", "setting": "[5]", "value": "inactive"}, {"measurement": "outcome", "setting": "[6]", "value": "inactive"}, {"measurement": "outcome", "setting": "[7]", "value": "inactive"}, {"measurement": "outcome", "setting": "[8]", "value": "inactive"}, {"measurement": "outcome", "setting": "[9]", "value": "inactive"}, {"measurement": "outcome", "setting": "[10]", "value": "inactive"}, {"measurement": "activity change, negative = inhibition", "setting": "[1]; at 57.5 µM (top of the series)", "value": "8.44% (inactive)"}, {"measurement": "max response", "setting": "[1]; [16]", "value": 6.17, "unit": "%"}, {"measurement": "max response", "setting": "[1]; [17]", "value": 17.6, "unit": "%"}]}
